# Assay results: the supplement of paper PMC6555819
# Experiments:
# Assay in all cases: PBM binding z-score (relative to random genomic background probes); higher = stronger binding; sequences stand for … in GC…GCGATTGACAGCGTAGAATGAAGG
# [1] = tested on: RARb homodimer (NR concentration 270 nM)
# Procedure, shortened: (§1)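 Binding z-scores take random background probes as their reference. They come from custom Agilent 4×180K protein-binding microarrays incubated 1 h with ligand-free nuclear receptor dimers, with antibodies against each partner (one per run) detecting binding. Scanned fluorescence was regression-normalized.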
# [2] = tested on: RARg:RXRa (NR concentration 270 nM, RXRa partner concentration 90 nM)
# Procedure, shortened: as §1
# [3] = tested on: RARg homodimer (NR concentration 270 nM)
# Procedure, shortened: as §1
# [4] = tested on: RXRa DBDmut IVT, anti-RXR (DBD mutation: RXRa K156A/R161A, NR concentration 90 nM)
# Procedure, shortened: as §1
# [5] = tested on: RXRa homodimer (NR concentration 180 nM)
# Procedure, shortened: as §1
# [6] = tested on: THRa:RXRa (NR concentration 90 nM, RXRa partner concentration 90 nM)
# Procedure, shortened: as §1
# [7] = tested on: THRa homodimer (NR concentration 90 nM)
# Procedure, shortened: as §1
# [8] = tested on: VDR homodimer (NR concentration 270 nM)
# Procedure, shortened: as §1
Sequence,PBM binding z-score [1],PBM binding z-score [2],PBM binding z-score [3],PBM binding z-score [4],PBM binding z-score [5],PBM binding z-score [6],PBM binding z-score [7],PBM binding z-score [8]
TGTCAAAGTTCATAGGTAACGTAAGTATCCACAC,3.62,5.31,5.2,4.28,5.16,2.58,-0.00989,4.46
GAAACGAGGGCAAGTTGATAGCAGAGTTTGATGG,1.68,1.6,1.94,2.43,1.02,1.41,0.0214,1.97
ACTTACGGGTCAACGAGGTTATTGCACGCGTATA,3.55,5.66,4.9,3.01,6.27,4.05,1.2,4.35
GGAACGAGGGAATTCGAGTTGATAGCATGGCGAT,-0.928,-0.376,-0.201,-0.589,-0.105,0.1,-1.07,-0.525
CATACAGGGTCAGCTAGGCCAGAGTTGGGACGGC,3.24,4.28,4.57,1.31,4.06,3.02,0.732,1.33
TCGAGTAGGTTACCAATGGGGTATTCAGCTTTCT,0.128,0.0634,0.354,0.563,0.443,0.253,-0.473,-0.39
CCTTACGGGTCATGAGGTTATAGCACGACGAGCG,3.4,5.79,4.57,1.85,6.48,3.62,0.938,1.91
TCTTGTAGAGCAAAGGTTAAGAAAGCCGAAGCCT,1.17,1.43,0.586,-0.181,2.6,1.06,-1.14,-0.734
TCTATTAGTCGATTAGGGCAACCGAAACAGCGGA,0.367,0.53,0.468,0.914,0.681,0.811,0.361,0.0266
GATACAGGGTCAAGGGCAGAGTACGCGTATTGAT,3.91,5.63,5.26,2.38,6.19,3.7,1.49,3.28
CCTACTGGGCTATCAGGTCATTGATATCAACGTT,2.18,1.56,1.35,0.092,0.965,3.1,2.44,1.01
CCTACTGGGCCGCGAAAGGTCATTGATTCAGTGA,4.47,4.49,3.88,0.701,5.19,3.25,0.433,2.12
GCTAGTTGGTCAGTAAAAGGACACACACCGGTCG,2.31,1.15,1.73,-0.384,0.00337,0.856,0.41,0.256
CTCGAATGGTCGGTTGAGGTGAGTATACGGATAA,0.181,-0.0812,0.168,-0.376,-0.171,2.85,1.49,0.136
TCTAGTAGTTGAAGGGCAACCGACGAGTCCGTTT,1.29,0.178,0.164,1.02,0.622,0.117,-0.38,0.676
CGAACTAGGTTAGAACAGGACAGTGAAGGATGAT,0.456,0.384,0.607,0.0179,0.171,1.92,-0.166,-0.137
CAAACAAGGTCAAGAGGTCAAAGTCCGCTTCCCG,6.24,–,8.91,3.92,–,–,3.28,5.74
GCGACTGGGGCAATGCAGGTTACCATAAGGTTGG,1.14,0.631,0.677,-0.584,0.553,2.56,-0.0652,-0.0846
TCATATAGGCAAAAGGTGAAAGTCGGTGTGGTAA,1.81,1.45,0.567,1.45,2.12,1.24,0.0725,0.163
CCTATTAGTTGACCACAAGGGCAACCGAAGCTCG,1.95,1.15,1.01,0.553,0.829,1.23,0.878,1.01
CCGACTGGGGTAGAAAGGTTACCATACCATCCGG,2.13,1.97,1.04,-1.26,2.35,1,-0.443,-0.2
ACTTACGGGACAACGAGGTTATAGCACGCGTATA,1.17,0.768,1.24,0.749,1.03,1.69,0.953,1.94
CAGCCTAGGTCAGGGCCCGTATAGGAGGAACGTT,2.26,2.9,3.84,-0.894,1.46,1.73,0.213,-0.478
CAAACAAGGTCAAGGTCAAAGTCGGTTTGTGCCA,5.74,–,7.76,4.13,–,4.6,4.5,5.71
TCTCGGCGGACACGAAAGGTCAGAGCTCGACATC,4.12,4.12,4.06,0.462,3.66,2.55,0.2,0.543
CCTAATGGGCCACGAAAGGTCATTGATTCAGTGA,4.85,4.78,4.65,1.17,4.84,3.95,0.853,2.52
ATATGTAGGTTATCGGGTCACTCAGTTTGCGCAT,3.37,3.31,3.06,1.56,3.33,3.59,3.18,2.36
ACTTACGGGTCAACGAGCTTATAGCACGCGTATA,2.92,5.34,5.01,1.56,6.14,2.46,0.0469,0.846
TCTTGTAGATCAAAGGGTAAGAAAGCCGAAGCCT,-0.068,0.11,-0.178,0.629,0.585,-0.022,-0.878,-0.525
